Sa helicase inh = S. aureus DNA helicase inhibition; purified S. aureus helicase, fluorescence unwinding assay; inhibition, % (concentration not given with the values); 120,000 tested, 0.05% active; in the data active means inhibition above about 25%, passing the limit was not always enough;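 further: 0% = mean of negative control wells and 100% = mean of positive control wells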
Sa growth 42C = inhibitors of Staphylococcus aureus growth at 42 °C; S. aureus RN4220 growth, OD600, 20 h; active compounds read low; relative growth, % (no concentration beside the values); 170,000 tested, 0.53% active;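 active means relative growth at most 50% at the other temperature and 20+ points below 30 °C, or under 10% at both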
* marks the source's active call; other numbers are inactive results. Only some compounds are listed: those with a hit (about 0.52% of all), similar ones and a draw of the others.

For O=C(O)CCNC(=O)c1ccco1 the results were Sa helicase inh 4.0 and Sa growth 42C 91.0.
COC(=O)c1sccc1OC(=O)c1ccc(C(C)(C)C)cc1 was read as Sa growth 42C 106.2.
`CC(C)(C)c1cc(C(=O)OCCN2CCCCC2)cc(C(C)(C)C)c1` gave Sa helicase inh -4.0 and Sa growth 42C 21.9*.
For Cc1oc2c(c1C(=O)NCCCN1CCOCC1)C(=O)c1ccccc1C2=O the results were Sa helicase inh 2.0 and Sa growth 42C 1.7*.
O=C(/C=C/C=C/c1ccccc1)c1ccc(Cl)cc1 was read as Sa helicase inh 1.0 and Sa growth 42C 83.9.
For Cc1oc2c(c1C(=O)NC(C)(C)C)C(=O)c1ccccc1C2=O the results were Sa helicase inh -13.0 and Sa growth 42C 5.7*.
C=CCN1C(=O)CC(C(=O)OCC)=C1C was read as Sa helicase inh 4.0 and Sa growth 42C 96.8.
Screening COC(=O)C1=C(Nc2ccc(OC(=O)c3cccc(C(F)(F)F)c3)cc2)CSC1 returned Sa growth 42C 103.6.
CCn1c2ccc(Cl)cc2c2cc(Cl)ccc21 was read as Sa growth 42C 107.6.
O=C(CN1C(=O)c2ccccc2C1=O)Oc1cccc2cccnc12 was read as Sa helicase inh 15.0 and Sa growth 42C 0.8*.
For CCc1ccc2nc(N3CCCC3)c(C#N)cc2c1 the results were Sa helicase inh 10.0 and Sa growth 42C 88.0.
For NC[C@H]1O[C@H](O[C@H]2[C@H](O)[C@@H](O[C@H]3O[C@H](CO)[C@@H](O)[C@H](N)[C@H]3O)[C@H](N)C[C@@H]2N)[C@H](N)[C@@H](O)[C@@H]1O the results were Sa growth 42C -0.2*.
Screening O=C(OCCN1CCN(c2cc(C(F)(F)F)nc3c(Cl)cccc23)CC1)C1CC1 returned Sa growth 42C 96.7.
CCCN(CCC)S(=O)(=O)c1ccc(C(=O)Nc2nnc(-c3cccc(OC)c3)o2)cc1 was read as Sa helicase inh -21.0 and Sa growth 42C 0.1*.
CCCC(C)C1C(C#N)=C(N)OC2=C1C(=O)CC(C)(C)C2 (stereo not given) was read as Sa helicase inh -12.0.
For COC1(NS(=O)(=O)c2ccc(C)cc2)C(C)=CC(=O)C=C1C the results were Sa helicase inh 23.0 and Sa growth 42C 1.7*.
`O=c1[nH]nc(SCc2ccc(Cl)cc2Cl)c(=O)[nH]1` gave Sa helicase inh -10.0 and Sa growth 42C 89.8.
Screening S=C(NCCSc1ccc(Cl)cc1)Nc1cccc(Cl)c1 returned Sa helicase inh 12.0 and Sa growth 42C 2.1.
For COc1ccc(C(c2ccc3cccnc3c2O)N2CCCC2)cc1 (stereo not given) the results were Sa helicase inh -20.0 and Sa growth 42C 95.7.
Screening CC(=O)Oc1ccccc1OC(C)c1nn(C(C)=O)c2ccccc12 (stereo not given) returned Sa helicase inh 5.0 and Sa growth 42C 91.5.
Screening COC(=O)c1c2c(n3ccc(C)cc13)C(=O)c1ccccc1C2=O returned Sa helicase inh 21.0 and Sa growth 42C 7.5*.
CCCCCN1C(C(=O)c2ccccc2)=C(NC(C)=O)c2ccccc2S1(=O)=O was read as Sa growth 42C 111.6.
For CN1CCC(=NOC(=O)c2ccc(Cl)cc2)CC1 the results were Sa helicase inh 11.0 and Sa growth 42C 91.9.
Screening CC(C)NC(=O)n1cc(F)c(=O)[nH]c1=O returned Sa helicase inh -4.0 and Sa growth 42C -0.6*.
For C[C@H](NC(=O)c1cccc(C(F)(F)F)c1)c1nc2ccccc2[nH]1 the results were Sa helicase inh 11.0 and Sa growth 42C 85.8.
`Cc1ccc(NC(=O)c2cccc(S(C)(=O)=O)c2)cc1` gave Sa helicase inh -13.0 and Sa growth 42C 99.4.
N/C(=N\OC(=O)c1cnc2n(c1=O)CCS2)c1ccc(C(F)(F)F)cc1 was read as Sa helicase inh 1.0 and Sa growth 42C 103.2.
Screening N#C/C(=C\c1ccc(F)cc1)c1c[nH]c2ccccc12 returned Sa growth 42C 42.4*.
CC(C)N(Cc1ccccc1)S(=O)(=O)c1ccc(C(=O)Nc2nnc(-c3cccs3)o2)cc1 was read as Sa helicase inh -7.0 and Sa growth 42C 7.3*.
CC(=O)NCCCc1nc2ccccc2[nH]1 was read as Sa helicase inh 2.0.
COc1cc2c3nc4n(c(=O)c3n(C)c2cc1OC)CCS4 was read as Sa helicase inh 49.0* and Sa growth 42C 97.8.
For COc1ccc(/C=C(\C#N)c2ccc(C)cc2)cc1 the results were Sa growth 42C 43.5*.
Cc1ccc2oc(=O)n(CC(=O)C(C)(C)C)c2c1 was read as Sa growth 42C 111.3.
CC1Sc2nnc(Cc3ccc(Br)cc3)n2N=C1c1ccc(NS(C)(=O)=O)cc1 (stereo not given) was read as Sa helicase inh 22.0 and Sa growth 42C 101.4.
Screening Cc1ccc(S(=O)(=O)N(C)C(F)F)cc1 returned Sa helicase inh -3.0 and Sa growth 42C 92.5.
Screening Cc1onc(-c2ccccc2)c1C(=O)OCC(=O)c1ccc2c(c1)OCCO2 returned Sa helicase inh 10.0 and Sa growth 42C 95.0.
`CC(C)Cn1c(=S)[nH]c2scc(-c3cccs3)c2c1=O` gave Sa helicase inh 9.0 and Sa growth 42C 8.9*.
O=c1[nH]c(=O)n([C@H]2C[C@H](O)[C@@H](CO)O2)cc1F was read as Sa growth 42C -0.6*.
`Cc1ccc(C)c(-c2nnc(NC(=O)c3cccc(S(C)(=O)=O)c3)o2)c1` gave Sa helicase inh 12.0 and Sa growth 42C 5.5*.
Cc1ccccc1NS(=O)(=O)C(F)(F)F was read as Sa helicase inh -16.0 and Sa growth 42C 92.7.
Screening CCCc1nnc(NC(=O)c2nc(S(=O)(=O)Cc3ccc(C)cc3)ncc2Cl)s1 returned Sa growth 42C 4.1*.
`CCOC(=O)c1ccc2c(c1)NC(CC(=O)Nc1ccc(F)cc1)C(=O)N2CC` (stereo not given) gave Sa helicase inh 6.0 and Sa growth 42C 92.4.
`CC(C)(C)NC(=S)Nc1cccc(Cl)c1` gave Sa helicase inh 10.0 and Sa growth 42C 126.2.
Screening CC(C)Sc1ncc(Cl)c(C(=O)Nc2nnc(C(C)C)s2)n1 returned Sa growth 42C 97.3.
`Cc1[nH]c2ccccc2c1C(Nc1ccccn1)c1cccs1` (stereo not given) gave Sa helicase inh 1.0.
For C/C(=N\NC(N)=O)C1CCCCC1 the results were Sa helicase inh 8.0 and Sa growth 42C 97.5.
Screening O=C1CN(C(=S)NCCN2CCOCC2)c2ccccc2N1 returned Sa helicase inh 12.0 and Sa growth 42C 91.5.
Screening COc1cc(C2c3c(-c4cc(C)ccc4O)n[nH]c3C(=O)N2Cc2ccco2)cc(OC)c1OC (stereo not given) returned Sa growth 42C 107.2.
`O=C(COc1ccc2ccccc2c1)Nc1ccc2nn(-c3ccccc3)nc2c1` gave Sa helicase inh 4.0 and Sa growth 42C 107.2.
Cc1oc2c(c1C(=O)N1CCC(C)CC1)C(=O)c1ccccc1C2=O was read as Sa helicase inh 11.0 and Sa growth 42C 48.8.
O=C(Nc1cccnc1)c1ccc(Oc2cc(Cl)cc(Cl)c2)o1 was read as Sa growth 42C 106.0.
For C/C(=N\OC(=O)c1ccc(C(F)(F)F)cc1)c1cc[nH]c1 the results were Sa helicase inh 13.0 and Sa growth 42C 91.4.
For O=C(N[C@H](CO)[C@H](O)c1ccc([N+](=O)[O-])cc1)C(Cl)Cl the results were Sa growth 42C -0.1*.
Screening CCOC(=O)c1nnc(-c2ccc3c(c2)OCO3)o1 returned Sa helicase inh -30.0 and Sa growth 42C 85.4.
`CN(CCOc1ccccc1)CCOc1ccccc1` gave Sa helicase inh -11.0 and Sa growth 42C 118.2.
NNc1ccc(Cl)c(Cl)c1 was read as Sa helicase inh -16.0 and Sa growth 42C 87.4.
Screening N#CSc1sc(N)nc1-c1ccccc1 returned Sa helicase inh 19.0 and Sa growth 42C 0.1*.
`O=C(NCc1ccncc1)c1cccc(Oc2ccccc2)c1` gave Sa helicase inh 0.0 and Sa growth 42C 105.2.

High-throughput results (PubChem BioAssay)
